# aSyn 5UTR act: Activators working through SNCA 5'UTR binding (MLPCN); AID 1814; activity score, % (tested at 7.5 µM), hits read low; alpha-synuclein 5'UTR reporter, activators screen; actives 7.1% (n = 300,000); in the data active means activity score below about -60%
# Numbers stand for hits; – = inactive. These entries were drawn from the full list.
SMILES,aSyn 5UTR act
O=C1CC(/C=C/c2ccccc2)=Nc2ccccc2N1,-252
Cc1ccc(NC(=O)c2cccc3cccnc23)cc1,-91
Cc1ccc(C(=O)N/N=C/c2c(O)ccc3ccccc23)cn1,–
Cc1ccc(C(=O)CNc2ccc(C)c(Cl)c2)cc1,-68.4
CCc1ccc(CN(C(=O)c2cc3ccccc3oc2=O)C2CCS(=O)(=O)C2)cc1 (stereo not drawn),-143.8
Fc1cc(Cl)c(OCc2noc(-c3ccsc3)n2)c(Cl)c1,-81
c1ccc(-c2nc(-c3ccco3)cs2)nc1,-183
Cc1cccc(C(=O)N2CCc3cc(-c4csc(NC(=O)CN5CCCC5)n4)ccc32)c1,-74.1
Cc1ccccc1NC(=O)C(=O)c1cn(C)c2ccccc12,-133
c1ccc(-n2ncc3c(NCc4ccccn4)ncnc32)cc1,-69
COc1cc(CNCCc2ccc(S(N)(=O)=O)cc2)ccc1OCc1ccc(Cl)cc1,-64
Nc1nnc(-c2cc3ccccc3oc2=O)s1,-115.8
O=C(N/N=C/C=C/c1ccccc1)c1ccccn1,-166.5
Cc1nn(-c2nc3ccccc3s2)c(N)c1-c1ccc(Cl)cc1,-203
CCC(=O)NC(c1ccccc1OC)c1ccc2cccnc2c1O (stereo not drawn),–
CCC(=O)Nc1nc(-c2ccccc2)ns1,-211.3
COc1ccc2cc(C(=O)C3CCCN(C(=O)CCc4ccccn4)C3)ccc2c1 (stereo not drawn),-92.6
COc1ccc(NC(=O)Nc2nnc(C(C)(C)C)s2)cc1,-67
Cc1cccc(OCc2cc(-c3ccccc3)no2)c1C,-112
Cc1ccc(C(=O)O/N=C(\N)c2ccccn2)c(C)c1,–
O=C(NC(=O)c1ccccc1)Nc1ccccc1,–
NC(=O)c1ccccc1-c1nc(-c2ccccc2)no1,-82
Cc1ccc(-n2nc(C)c3c2OC(N)=C(C#N)C3c2ccc(F)cc2)cc1 (stereo not drawn),-75
O=C(NNC1=NCCCCC1)Nc1ccc(Cl)cc1,-68
Cc1ccnc(NC(=O)/C=C/c2ccccc2[N+](=O)[O-])c1,-118
SMILES,aSyn 5UTR act
O=C(Cc1ccccc1)N/N=C/C=C/c1ccccc1[N+](=O)[O-],-83
COc1ccc(/C=C2\SC(=O)N(CCCC(=O)Nc3ccc(C(=O)O)cc3)C2=O)cc1OC,–
O=C1NC(=S)S/C1=C\c1coc2ccccc2c1=O,-85
Cc1ccc(C(=O)NC(C)C2CC3CCC2C3)c(C)c1 (stereo not drawn),-101.8
COc1cc(/C=C2/C(=N)N3N=C(CC(=O)N4CCOCC4)SC3=NC2=O)ccc1OCc1ccc(F)cc1,-102
COc1ccc(-c2csc(-n3cccn3)n2)cc1,-153
O=C(Nc1cccnc1)c1cnc2ccccc2n1,-73
O=C(Nc1ccccn1)Nc1ccccc1[N+](=O)[O-],-91
CCCCC(=O)N/C(N)=N/c1nc2ccccc2o1,-206
CCc1ccc(NC(=O)[C@H](C)NC(=O)C2CCN(C(=O)[C@@H](N)Cc3ccccc3)CC2)cc1,-84
CC[n+]1c(/C=C/Nc2ccccc2)sc2ccccc21,-83
CC(C)(C)c1nnc(NC(=O)c2ccc3c(c2)OCO3)s1,-191
CN(C)c1ccc(/C=N/n2ncc3ccccc32)cc1,-290
Cc1ccccc1-c1ccc(C(=O)Nc2cccc(F)c2)o1,-128
O=c1cnc2ccccc2n1Cc1ccc(Br)cc1,-65
Cc1ccccc1C(=O)NC(C(=O)Nc1nc2c(s1)CCCC2)C(C)C (stereo not drawn),-66
CCN(CC)S(=O)(=O)c1cccc(C(=O)Oc2cccc(NC(=O)c3cccs3)c2)c1,-66
Cc1cc(NC(=O)c2cc3cccc([N+](=O)[O-])c3[nH]2)ccc1F,-93
Cc1ccc(NC(=S)NNC(=S)Nc2ccc(C)cc2C)cc1,–
O=[N+]([O-])c1nn(-c2ccc3c(c2)OCCO3)n(O)c1=Nc1ccccc1,–
O=C(COc1ccc(F)cc1)N1CCC(c2ccccc2)C1 (stereo not drawn),-134
CCc1ccc(-n2cc(-c3ccc([N+](=O)[O-])cc3)[nH]c2=S)cc1,-108
COC(=O)c1sccc1N/N=C/c1cccc(Oc2ccccc2)c1,-64
Cc1ccccc1OCC(=O)Nc1cccc(C(=O)O)c1,–
CCN(CCn1cccn1)C(=O)c1cc(COc2cc(C)ccc2C)on1,-79
SMILES,aSyn 5UTR act
C/C(=N\NC(=O)c1c[nH]c2ccccc12)c1ccc2c(c1)OCO2,-98.5
CN1CCc2c(sc(NC(=O)c3ccc([N+](=O)[O-])o3)c2C(N)=O)C1,–
COc1ccc(Cl)cc1NC(=O)CN(C)CC(=O)Nc1ccccc1N1CCOCC1,–
COc1ccc(/C=C\C(=O)Oc2cccc(/C=N/NC(=O)Cc3ccc(OC)c(OC)c3)c2)cc1,-87
O=C(NCCc1ccccc1)c1ccccc1C(=O)NCCc1ccccc1,-113.1
O=C(Nc1ccc(F)cc1)Nc1ccc(Cl)cn1,-121
Cc1ccc(O)c(NC(=S)NC(=O)/C=C/c2ccco2)c1,-169.8
Cc1cc(C(=O)CSc2nc3ccccc3n2CCC#N)c(C)n1Cc1cccs1,-124.4
COCCNC(=O)c1cc(-c2ccc(Cl)c(Cl)c2)on1,-78
CCCCNC(=O)c1cc(-c2ccc(OC)cc2)on1,-144
COc1ccc(CC(=O)Nc2cc3oc4ccccc4c3cc2OC)cc1,-162
C/C(=N\OCc1ccc(C#N)cc1)c1ccccc1,-119.8
Cc1nnsc1S(=O)c1ccc(Cl)cc1 (stereo not drawn),-99.0
CC(Oc1ccc2c(c1)c1ccnc3c4ccccc4c(=O)n2c13)C(=O)NCCN1CCOCC1 (stereo not drawn),-76
CC(/C=N/NC(=O)c1cccnc1)=C\c1ccco1,-103
O=C(Nc1ccccc1)Nc1ccc2snnc2c1,-147
COC(=O)c1ccc(OS(=O)(=O)N(C)C)cc1,-88
COc1ccc(-c2nc3ccccc3s2)cc1NC(C)=O,-127
CC(C)c1ccc(NC(=S)NCc2cccs2)cc1,-86
CCOc1ccc(NC(=O)c2ccco2)c([N+](=O)[O-])c1,-131
Cc1nc(Nc2ccccc2)sc1C,-112.3
Cn1cc(-c2nc3ccccc3[nH]2)c2ccccc21,-124
COc1ccc(/C(O)=C2/C(=O)C(=O)N(c3ccccn3)C2c2ccc(C(C)C)cc2)cc1 (stereo not drawn),-121.8
O=c1[nH]c(N/N=C/c2ccccc2)nc2ccccc12,-212
COc1ccc(Nc2nc(N)nc(CSc3nccn3C)n2)cc1,-86.8
SMILES,aSyn 5UTR act
CCS(=O)(=O)n1nc(-c2ccccc2)nc1NCc1ccco1,-71
COc1ccc2cc(/C=N/NC(=O)c3ccc(CN(c4ccc(C)c(C)c4)S(C)(=O)=O)cc3)c(Cl)nc2c1,–
CCCOc1ccc(/C=N/Nc2ccc(C(=O)O)cc2)c(OCCC)c1,-109
Cc1cc(SC(C)C(=O)NCC(=O)Nc2ccc(F)c(F)c2F)nc2ccccc12 (stereo not drawn),–
CN(Cc1ccsc1)C(=O)CCc1nnc(CCCc2ccccc2)o1,-118.6
O=[N+]([O-])c1cccnc1Sc1ccc(Br)cc1,–
Cc1cc(SCC(=O)c2cc3ccccc3o2)nc2ccccc12,-73.2
COc1ccc(OC)c(NC(=O)/C=C/c2ccccc2[N+](=O)[O-])c1,-84
COc1ccc(C(=O)NCC(=O)c2ccccc2)cc1,-101.7
CCC(Sc1nc2n[nH]c(C)c2c(=N)n1-c1cccc(Cl)c1C)C(=O)N(CC)CC (stereo not drawn),–
Cc1cc(CNC(=O)COc2ccccc2F)c2ccccc2n1,-96
O=C(N/N=C/C=C/c1ccccc1)c1n[nH]c2c1CCC2,–
C=CCc1c(C)nc(-c2ccccc2)nc1N/N=C/c1ccncc1,-95
O=C(Nc1ccc(OC(F)(F)F)cc1)c1cnccn1,-195
CC(=O)c1ccc(OCC(=O)c2cc(C)n(-c3ccc4c(c3)OCO4)c2C)cc1,-65

# Source: PubChem BioAssay
